DAX1 inh-1 – blocks DAX1 repression of SF-1 activated StAR promoter | inhibition, % at 6.8 µM | HEK293T StAR-luciferase reporter, SF-1/DAX-1 repression relief | actives 1.1% (n = 370,000) | AID 652010;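 active = inhibition above the mean over all tested compounds plus 3 SD, cut at about 3.6% in these data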;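 also: 0% = DAX-1 cells with DMSO and 100% = cells lacking DAX-1 with DMSO; higher inhibition means more luminescence from relief of DAX-1 repression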
GAA850 FXN act – frataxin GAA850 promoter activation. HEK293 lucGAA850 FXN promoter luciferase reporter, 24 h; percent of 10 µM SAHA response. activation, % at 6 µM. actives 0.56% (n = 360,000). AID 540364;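 active = activation above the average of all compounds screened plus 3 SD, cutoff fixed separately per campaign, cut at about 7.5% in these data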;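 also: 0% = DMSO wells and 100% = 10 µM SAHA wells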
hcDAF12 agonist – activates DAF-12 receptor from parasite H. contortus; AID 652067; activation, % at 6.8 µM; actives 1.4% (n = 370,000); HEK293 hcDAF-12 lit1-tk-luc reporter, luminescence; 0% DMSO, 100% Δ7-dafachronic acid;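 active = activation above the mean of all tested compounds plus 3 SD, cut at about 5.5% in these data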;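 also: 100% = response to 3 µM Δ7-dafachronic acid high control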
ssDAF12 agonist – activates DAF-12 receptor from parasite S. stercoralis | HEK293 ssDAF-12/GRIP1 lit1-tk-luc reporter, luminescence; % of 3 µM dafachronic acid response | activation, % at 6.8 µM | actives 1% (n = 370,000);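 active = activation above the mean over all tested compounds plus 3 SD, cut at about 0.9% in these data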;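 also: 0% = DMSO-only wells and 100% = 3 µM delta7-dafachronic acid wells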
hgDAF-12 ag – agonists of H. glycines DAF-12 nuclear receptor; HEK293 GAL4-hgDAF12 UAS-luciferase reporter, agonist luminescence; normalized to butyrate control; activation, % at 6.8 µM; actives 1.8% (n = 370,000); AID 687014;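 active = activation above a cutoff set at the mean of all screened compounds plus 3 SD, cut at about 10% in these data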;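 also: 0% = DMSO wells and 100% = sodium butyrate wells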
DAX1 inh-2 – NR0B1 (DAX1) inhibition; P51843; actives 0.99% (n = 340,000); inhibition, % at 6.75 µM; AID 504766; HEK293 Gal4-DAX1 luciferase reporter, luminescence;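 active = inhibition above the mean over all tested compounds plus 3 SD, cut at about 4.2% in these data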;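 also: 0% = DAX1-transfected cells with DMSO and 100% = empty-vector control cells with DMSO; inhibition shows as a rise in luminescence from relieved DAX1 repression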
Target sequence (P51843 207-470 limits assumed): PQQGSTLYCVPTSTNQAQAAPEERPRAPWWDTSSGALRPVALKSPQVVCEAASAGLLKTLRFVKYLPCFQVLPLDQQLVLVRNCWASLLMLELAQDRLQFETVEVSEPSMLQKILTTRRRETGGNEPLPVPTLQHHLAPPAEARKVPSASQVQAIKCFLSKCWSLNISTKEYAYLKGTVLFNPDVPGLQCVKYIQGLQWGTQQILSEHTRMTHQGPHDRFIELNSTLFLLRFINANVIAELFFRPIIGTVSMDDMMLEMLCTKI
Numbers without * were called inactive; . = not tested or not shown. This is a sample that favours compounds with a hit; in the whole collection about 4.5% have one here.

SMILES	DAX1 inh-1	GAA850 FXN act	hcDAF12 agonist	ssDAF12 agonist	hgDAF-12 ag	DAX1 inh-2
COC(=O)c1[nH]c2ccc(F)cc2c1NS(=O)(=O)c1ccc(F)c(C)c1	0	4	4	0	-1	-2
CC(C)(C)c1cc(NC(=O)C2CCCO2)no1 (stereo not drawn)	1	6	2	1.4*	8	1
O=C(CSc1nnc(NC(=O)c2ccccc2Cl)s1)NC1CC1	1	4	5.6*	0	7	2
CCCCOCCCNC(=O)C[C@H]1C[C@@]2(C(=O)OC)C(=C[C@H](C(C)C)O[C@@H]2C2CC2)N(Cc2ccco2)C1=O	0	.	-3	-2	2	.
CC1(C)CC(=O)c2cnc(N3CCc4ccccc43)nc2C1	1	6	6.4*	0	8	3
Nc1[nH]c(C(=O)c2ccc(Cl)cc2)c(-c2ccc(Br)cc2)c1C(=O)c1c[nH]c2ccc(F)cc12	1	.	1	-1	3	.
Cc1ccccc1NC(=O)COC(=O)c1ccccc1SCC(=O)N1CCCC1	0	2	-1	-1	1	4.3*
O=S1(=O)c2c(cccc2N2CCSCC2)Oc2ccccc2CN1Cc1cn(Cc2cccc(C(F)(F)F)c2)nn1	0	.	-3	-1	-1	.
O=C(CCCC(=O)N1CCN(c2ccccc2F)CC1)N1CCN(c2ccccc2F)CC1	1	3	-2	-1	-1	2
O=C(Nc1ccc(C(=O)O)cc1)/C(=C\c1ccc([N+](=O)[O-])cc1)NC(=O)c1ccco1	0	0	0	-1	-2	4.3*
COC(=O)c1ccc2nc(-c3cccc(Cl)c3)c(Cc3cccc(Cl)c3)n2c1	3	.	2	0.9*	3	.
O=C(c1cc2ccccc2oc1=O)N(Cc1ccc(F)cc1)C1CCS(=O)(=O)C1 (stereo not drawn)	2	2	3	0	3	4.5*
CCN(CC)C(CNC(=O)CSc1nnnn1-c1c(C)cccc1C)c1ccco1 (stereo not drawn)	3.6*	0	-1	0	0	0
C[C@@H]1COc2cc(N3CCCCC3)ccc2S(=O)(=O)N1	1	.	2	0	7	.
CC(C)c1ccc(NC(=O)c2cc(Br)ccc2Br)cc1	1	2	1	-1	4	2
CC1(C)CC(=O)C=C(Nc2ccccc2NC(=O)c2ccc(F)cc2F)C1	-1	.	0	-1	1	.
CNC(=O)CN(c1ccc(F)cc1)S(=O)(=O)c1cc(C)ccc1OC	-1	0	1	-1	0	4.3*
C[C@H](CO)N1C[C@H](C)[C@H](CN(C)C(=O)Cc2ccncc2)Oc2ncc(Br)cc2C1=O	3.8*	-2	-2	-2	-4	1
NC(=O)CSCc1nc2ccccc2s1	0	1	6.0*	1	2	0
CC(C)c1ccc(NC(=S)N2CCCC2)cc1	3.9*	2	5	0	6	2
CC(C)[C@@H]1NC(=O)[C@H]2C[C@@]3(c4ccccc4)c4ccccc4N[C@H]3N2C1=O	-1	.	2	-1	-1	.
CC(C)(O)c1[nH]c2cc(F)ccc2c1C(C)(C)O	1	1	5.7*	0	3	1
O=C(Oc1ccc2ccccc2c1Cl)N1CCCCCC1	4.1*	1	1	0	6	1
COc1cc(CN2CCC(CCC(=O)NC3CC3)CC2)cc(Cl)c1OC	0	2	0	-1	2	5.2*
CCOC(=O)c1oc2ccc(CNCCO)c(Cl)c2c1C	3	4	6.1*	0	8	2
SMILES	DAX1 inh-1	GAA850 FXN act	hcDAF12 agonist	ssDAF12 agonist	hgDAF-12 ag	DAX1 inh-2
Cc1ccc(C)c(NC(=S)N(C)CCO)c1	0	-2	-1	-1	-2	4.8*
Cc1ccc(NC(=O)OCCCN2C(=O)CCC23CCC(C)CC3)cc1C (stereo not drawn)	-1	.	1	-1	-3	.
COc1ccc(C2c3[nH]c4ccccc4c3CCN2C(=O)c2cn3ccccc3n2)c(F)c1 (stereo not drawn)	0	5	4	1.5*	1	0
CSc1ccccc1OCc1cc(C(=O)NCc2cccc(C)n2)no1	3	2	4	-1	11*	2
O=C(O)/C=C/c1cccc2c1OCCO2	0	0	-2	-2	0	7.2*
Clc1ccc(CN=C2Nc3ccccc3CS2)cc1	2	2	4	-1	10	2
CC1(C)CC(=O)C2=C(C1)NC1=C(C(=O)c3ccccc31)C2c1ccc(Cl)cc1 (stereo not drawn)	0	-4	6.4*	0	-1	-1
O=C(COC(=O)/C=C/c1ccc([N+](=O)[O-])cc1)Nc1ccc(F)cc1	-1	1	0	-1	1	0
Cn1c(NC(=O)c2ccccc2)nc(Cc2ccccc2)c1-c1ccccc1	-1	.	-1	-2	-2	.
C=CCN(CC#Cc1ccccc1)Cc1ccc2c(c1)OCO2	-1	.	-1	-1	-1	.
Cc1ccccc1NC(=O)c1ccc2nccnc2c1	0	0	-2	-1	1	0
O=C(CN1C(=O)NC(Cc2ccccc2)C1=O)Nc1ccc(F)cc1 (stereo not drawn)	0	1	-2	-1	0	4.5*
CC(C)(C)OC(=O)COc1ccc(/C=N/NC(=O)CN2CCCCC2)cc1	1	2	0	-1	13*	1
Nc1ccc2c(c1)Cc1cc(Cl)c(Cl)cc1-2	-1	1	1	0	10	1
O=C(Nc1ccc(F)c(Cl)c1)N1CCCC1	0	2	0	-1	3	0
CCC1CCCCN1CCCNC(=O)c1ccc2nc(N3CCCCC3)sc2c1 (stereo not drawn)	2	2	5.6*	1	11*	1
CCSc1nnc(Cc2cc(=O)[nH]c(=O)[nH]2)n1-c1ccc(F)cc1	0	0	3	-1	0	1
COCCNCC(=O)Nc1ccc(C)c(S(=O)(=O)N2CCCCC2)c1	1	1	0	-1	-2	4.3*
COC(=O)[C@]12C[C@H](CC(=O)NCc3cccc4ccccc34)C(=O)N(Cc3ccccc3)C1=C[C@H](COCc1ccccc1)O[C@@H]2C	-1	.	-3	-1	-1	.
Cc1cc(S(=O)(=O)Nc2ccc(C(=O)NCC3(N(C)C)CCCCC3)cc2)ccc1F	1	1	0	-1	1	-1
Cc1csc2ncc(C(=O)Nc3ccccc3F)c(=O)n12	1	5	6.2*	0	6	1
O=C(Nc1cccc(S(=O)(=O)N2CCCCCC2)c1)c1ccc2ccccc2n1	2	7	6.4*	0	5	1
